About 83,000 compounds went through this panel and 20% of them were active in at least one assay; those are over-represented in the sample as a whole.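 Each cell line was grown in a 96-well plate and treated with one concentration of compound for 48 hours. Values below 10 were considered active.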 Active and inactive are the calls of the source.
system: NCI-H23 lung; assay: NCI-60 one-dose screen, 48 h (100 = growth as untreated, 0 = no growth, -100 = all killed); conditions: 10 µM

Structure (SMILES) | growth
NS(=O)(=O)Oc1ccc(-c2ccc3sccc3c2)cc1 | 94.2% (inactive)
C=C(C)[C@@H]1CC[C@]2(COCCC#N)CC[C@]3(C)[C@H](CC[C@@H]4[C@@]5(C)Cc6c([nH]c7ccccc67)C(C)(C)[C@@H]5CC[C@]43C)[C@@H]12 | 90.6% (inactive)
O=S(=O)(Oc1ccc(-c2ccc3sccc3c2)cc1)c1ccc(F)cc1 | 87.6% (inactive)
Cc1nn(-c2ccccc2)c2nc(Cl)c(C=O)c(-c3ccccc3)c12 | 80.6% (inactive)
Cc1ccc(S(=O)(=O)N/N=C2\CCCc3ccccc32)cc1 | 87.1% (inactive)
COc1ccc(-c2cc(-c3ccc(OC)c(OC)c3)nc(SCCCC(=O)NO)n2)cc1 | -26.8% (active)
CC(C)C[C@H](NC(=O)Cn1cccc(CNC(=O)c2ccccc2)c1=O)B(O)O | 23.7% (inactive)
CC[C@@H](C(=O)[C@@H](C)[C@@H](O)[C@H](C)[C@@H]1O[C@@H]([C@@H](CC)C(=O)O)CC[C@@H]1C)C1O[C@]2(C=CC(=O)[C@]3(CC[C@@](C)([C@H]4CC[C@](O)(CC)[C@H](C)O4)O3)O2)[C@H](C)C[C@@H]1C (stereo partly specified) | 30.5% (inactive)
CCOC(=O)/C(=C(\C)N)C1CC(=O)NC1=O (stereo unspecified) | 96.3% (inactive)
COc1cc(-c2nn(-c3cccc(NC(=O)CCNc4ccc(N5CCOCC5)cc4)c3)cc2-c2ccncc2)ccc1Cl | 13.2% (inactive)
CC(=O)N[C@H](C(=O)N[C@@H](CCCNC(=N)N)C(=O)N[C@@H](CCCCN)C(=O)N[C@@H](CCCNC(=N)N)C(=O)N[C@]1(C)CCCCCC/C=C\CCC[C@@](C)(C(=O)N[C@@H](CCCNC(=N)N)C(=O)N[C@@H](CCC(=O)O)C(=O)N[C@@H](CC(C)C)C(=O)N[C@H](C(=O)N[C@@H](CCC(=O)O)C(N)=O)C(C)C)NC(=O)[C@H](CCC(N)=O)NC(=O)[C@H](CC(C)C)NC(=O)[C@H](CC(C)C)NC(=O)[C@H](CCCNC(=N)N)NC(=O)[C@H](CCCNC(=N)N)NC(=O)[C@H](CC(C)C)NC1=O)C(C)C | 1.83% (active)
O=C1c2ccccc2C(=O)c2c1ccc1c(=O)n(-c3ccccc3C(F)(F)F)nnc21 | 3.9% (active)
Cc1c(Cl)cccc1NC(=O)CCCl | 105% (inactive)
COc1cc(-c2csc(NC(=O)Nc3cc(C(F)(F)F)cc(C(F)(F)F)c3)n2)cc(OC)c1OC | 4.18% (active)
Nc1ccn(Cc2nnc(CCC(=O)c3nc4ccccc4[nH]3)o2)c(=O)n1 | 74.5% (inactive)
O=C1C=C(Nc2cccc(Br)c2)c2ccccc2C1=O | 41.1% (inactive)
COc1cccc(N=Nc2cccc(OC)c2)c1 | 86.4% (inactive)
C=CCN(CC=C)C(=O)[C@H](CC)[C@@H]1CC[C@@H](C)[C@@H]([C@H](C)[C@@H](O)[C@@H](C)C(=O)[C@H](CC)C2O[C@]3(C=C[C@@H](O)[C@]4(CC[C@@](C)([C@H]5CC[C@](O)(CC)[C@H](C)O5)O4)O3)[C@H](C)C[C@@H]2C)O1 (stereo partly specified) | 6.23% (active)
O=C1/C=C/[C@@H](O)[C@@H]2C[C@@H](O)C[C@H]2/C=C/CCC[C@@H](C(F)(F)F)O1 | 81.4% (inactive)
CC[C@@H](C(=O)[C@@H](C)[C@@H](O)[C@H](C)[C@@H]1O[C@@H]([C@@H](CC)C(=O)N(CC)CC)CC[C@@H]1C)C1O[C@]2(C=CC(=O)[C@]3(CC[C@@](C)([C@H]4CC[C@](O)(CC)[C@H](C)O4)O3)O2)[C@H](C)C[C@@H]1C (stereo partly specified) | 20% (inactive)
O=S(=O)(O)c1ccc(Cl)cc1 | 96% (inactive)
CCN(CC)CCOc1cccc2c1C(=O)c1ccccc1C2=O | 88.2% (inactive)
CC[C@@H]1NC(=O)[C@H]([C@H](O)[C@H](C)C/C=C/c2ccc(CN3C(=O)CCCC3=O)cc2)N(C)C(=O)[C@H](C(C)C)N(C)C(=O)[C@H](CC(C)C)N(C)C(=O)[C@H](CC(C)C)N(C)C(=O)[C@@H](C)NC(=O)[C@H](C)NC(=O)[C@H](CC(C)C)N(C)C(=O)[C@H](C(C)C)NC(=O)[C@H](CC(C)C)N(C)C(=O)CN(C)C1=O | 68.8% (inactive)
O=C(Nc1ccc(NS(=O)(=O)c2ccc(F)cc2)cc1)C12CC3CC(CC(C3)C1)C2 | 94.9% (inactive)
C/C(=N\O)c1ccc(NC(=O)CSc2nnc(-c3ccccc3)n2-c2ccccc2)cc1 | 76.6% (inactive)
CC(=O)Nc1ccc2c(c1)C(=O)c1cccc(C(=O)O)c1-2 | 104% (inactive)
